Structures are written as SMILES. Values joined by “and” are separate entries in the source; they are usually repeats but may differ in a detail not shown here. Identical values can stand only once. Active and inactive are the calls of the source. The calls were made as follows: active = hit-call score of the fitted dose curve at least 0.9, where 1 is the maximum; inactive = score below 0.9.

36 molecules from PubChem BioAssay (EPA / NIEHS) can be followed below.

The nature of this assay: BSK_3C_VCAM1: BioMAP Diversity Plus: 3C Assay for Vascular cell adhesion molecule 1 (VCAM1) Biomarker Activity (AID 2282999). To be noted: BioMAP 3C HUVEC, VCAM1 ELISA, cytokine-stimulated; actives raise or lower the signal. As to the method: BSK_3C is a cell-based, multiplexed-readout assay that uses umbilical vein endothelium, a human vascular primary cell, with measurements taken at 24 hours after chemical dosing in a 96-well plate.BSK_3C_VCAM1 is an assay component measured in the BSK_3C assay. It measures VCAM-1 antibody related to regulation of gene expression using ELISA technology.Data from the assay component BSK_3C_VCAM1 was analyzed into 1 assay endpoint. This assay endpoint, BSK_3C_VCAM1, was analyzed with bidirectional fitting relative to DMSO as the negative control and baseline of activity. Using a type of binding reporter, gain or loss-of-signal activity can be used to understand changes in the signaling as they relate to the gene VCAM1. Furthermore, this assay endpoint can be referred to as a primary readout, because this assay has produced multiple assay endpoints where this one serves a signaling function. To generalize the intended target to other relatable targets, this assay endpoint is annotated to the cell adhesion molecules intended target family, where the subfamily is Immunoglobulin CAM.
The levels of cell surface (or secreted, indicated by the prefix "s") biomarker endpoints were measured by ELISA. Overt cytotoxicity to cells in confluent adherent cultures (all systems other than the BT system) was assessed by measuring total protein levels using sulforhodamine B (SRB) staining in parallel cultures at the time of biomarker measurements, indicated as SRB endpoints. For proliferation assays for adherent cell types, individual cell types are cultured at sub-confluence and relative cell numbers quantified by SRB staining at time points optimized for each system (48 h: 3C and CASM3C systems; 72 h: BT and HDF3CGF systems; 96 h: SAg system). SRB was performed by staining cells with 0.1% SRB after fixation with 10% TCA and reading wells at 560 nm.Viability and proliferation of PBMC (T cells) was quantified by Alamar Blue reduction for the SAg and BT systems. For PBMC viability (referred to as PBMC Cytotoxicity within the assay endpoint names), cells were plated (75,000/well in a 96-well plate) and then chemical samples added for 1 h before addition of activators, SEB and TSST-1 (20 ng/mL final concentration each). Cells were incubated for 90 h. Then, Alamar Blue (20 uL/well) (Invitrogen, Cat DAL1100) was added for 6 h, and the plates were read with a fluorescence microplate reader at 546/580 nm (excitation/emission). For PBMC proliferation, cells were plated and activated as above but incubated for only 16 h prior to addition of Alamar Blue. Plates were read after 6 h.
For orientation: An ELISA detects its analyte on a solid surface through an enzyme-linked reagent.
As for `O=C(c1ccc(O)cc1)c1ccc(O)cc1O`, the result was inactive.

For `O=C1CCCN1CCO`, the result was inactive.

Regarding `COc1ccc2nc(N)sc2c1`, the result was inactive.

As to `CCCCC(CC)COCC1CO1` (stereo unspecified), the outcome was inactive.

As for `C/C=C\C/C=C/CCCCCCCCOC(C)=O`, the AC50 was 26 µM (active).

`CCOC(=O)c1ccccc1C(=C1C=C(Br)C(=O)C(Br)=C1)c1cc(Br)c(O)c(Br)c1`: the AC50 was 22.9 µM (active) and 21.4 µM (active).

With `CCCCNc1ccc(NCCCC)c2c1C(=O)c1ccccc1C2=O`, the outcome was inactive.

Regarding `c1ccc(-c2ccccn2)nc1`, the outcome was inactive.

Regarding `CC(C)C(=O)C(C)C`, the result was inactive.

On to `C=C[Si](OC(C)=O)(OC(C)=O)OC(C)=O`, for which the outcome was inactive.

On to `CCCCCCCCc1ccc(Nc2ccc(CCCCCCCC)cc2)cc1`, for which the outcome was inactive.

For the molecule `C=CCOCC(O)CCl` (stereo unspecified), the outcome was inactive.

Take `O=Nc1ccc(O)cc1`: the result was inactive.

For the molecule `CCCCC/C=C\C/C=C\CCCCCCCC(=O)OC`, the AC50 is 30 µM (active).

Regarding `CCCCCCCCCCCCCCCC[N+](C)(C)CC`, the concentration at half-maximal activity (AC50) is 3.17 µM (active).

With `C=CC=CC=CCCCCC`, the result was inactive.

Consider `C#CC1(O)CC[C@H]2[C@@H]3CCC4=CCCC[C@@H]4[C@H]3CC[C@@]21C` (stereo partly specified), for which the concentration at half-maximal activity (AC50) was 10.4 µM (active).

In the case of `c1ccc2c(c1)ccc1ncccc12`, the outcome was inactive.

On to `CCCCC(CC)COC(=O)c1ccccc1O` (stereo unspecified), for which the outcome was inactive.

Take `CCOc1nc(F)cc2nc(S(=O)(=O)Nc3c(Cl)cccc3C(=O)OC)nn12`: the outcome was inactive.

As to `O=C(Cl)c1cc(C(=O)Cl)cc(C(=O)Cl)c1`, the AC50 was 12.7 µM (active).

As to `O=C(Nc1ccccc1SSc1ccccc1NC(=O)c1ccccc1)c1ccccc1`, the AC50 is 11.5 µM (active).

On to `c1ccc2c(c1)ccc1cc3c(ccc4ccccc43)cc12`, for which the outcome was inactive.

In the case of `CN1C(=O)N(C)C(O)C1O` (stereo unspecified), the result was inactive.

Turning to `CCO[Si](C)(OCC)OCC`, the outcome was inactive.

Turning to `CC1OC1C1CCC2(C)OC2C1` (stereo unspecified), the result was inactive.

As for `C=CC(=O)OCC(Br)CBr` (stereo unspecified), the half-maximal activity concentration (AC50) was 18.4 µM (active).

For the molecule `COCc1c(C(C)C)nc(C(C)C)c(/C=C/[C@@H](O)C[C@@H](O)CC(=O)O)c1-c1ccc(F)cc1`, the outcome was inactive.

Take `CC(C)(c1cc(Br)c(OCCO)c(Br)c1)c1cc(Br)c(OCCO)c(Br)c1`: the AC50 is 27.3 µM (active).

With `Nc1ccc(N)c(Cl)c1`, the AC50 is 7.54 µM (active) and 7.95 µM (active).

Consider `C=CCOc1c(Br)cc(Br)cc1Br`, for which the AC50 is 24.3 µM (active).

`O=c1c2ccccc2oc2ccccc12`: the result was inactive.

With `CCO[Si](CCCN=C=O)(OCC)OCC`, the result was inactive.

`CO[Si](OC)(OC)c1ccccc1`: the outcome was inactive.

Turning to `S=C(NC1CCCCC1)NC1CCCCC1`, the result was inactive.

`N#[N+]c1ccc2c(S(=O)(=O)[O-])cccc2c1O`: the outcome was inactive.

The AC50 is the concentration giving half of the maximal activity seen.
